One experiment has as its system C33A. The experiment can be described thus: Primary qHTS to identify gynecologic anti-cancer compounds using libraries of approved drugs and bioactive compounds (AID 1345084). Further: nearly all actives have a fitted effect of over 55% in size. Further: potency means the concentration at half of the fitted maximal effect. The following applies: Gynecologic cancer cell panel viability, ATPlite luminescence, 48 h; series mostly up to 57.5 µM. Summed up:
(§1)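 ATP-based viability (ATPlite), 1,000 cells/well, 16 h pre-incubation, 48 h compound at 37 C, 5% CO2, 15 min RT before read.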

The subject of the next experiment is CAOV3. Described as above. Conditions: Gynecologic cancer cell panel viability, ATPlite luminescence, 48 h; series mostly up to 57.5 µM. Put shortly: as §1
In general terms: Cellular ATP, detected with luciferase, serves as a proxy for viable cell number.

The subject of the next experiment is CASKI. Described as above. The following applies: Gynecologic cancer cell panel viability, ATPlite luminescence, 48 h; series mostly up to 57.5 µM. Summed up: as §1
A further experiment concerns Es-2. Described as above. The following applies: Gynecologic cancer cell panel viability, ATPlite luminescence, 48 h; series mostly up to 57.5 µM. Summed up:
as §1

A further experiment relates to HeLa. The description is as above. Conditions: Gynecologic cancer cell panel viability, ATPlite luminescence, 48 h; series mostly up to 57.5 µM. Put shortly:
as §1

In a further experiment the test system is Hek293T. The description is as above. The following applies: Gynecologic cancer cell panel viability, ATPlite luminescence, 48 h, control line for the selectivity index; series mostly up to 57.5 µM. Put shortly:
as §1

For another experiment, the system named is JEG-3. Described as above. Conditions: Gynecologic cancer cell panel viability, ATPlite luminescence, 48 h; series mostly up to 57.5 µM. Summed up: as §1
The test system of another experiment is OV90. The description is as above. Conditions: Gynecologic cancer cell panel viability, ATPlite luminescence, 48 h; series mostly up to 57.5 µM. Summed up: as §1
The next experiment relates to PA-1. The description is as above. The following applies: Gynecologic cancer cell panel viability, ATPlite luminescence, 48 h; series mostly up to 57.5 µM. Put shortly:
as §1

Another experiment concerns SKOV3. The experiment is described as above. Conditions: Gynecologic cancer cell panel viability, ATPlite luminescence, 48 h; series mostly up to 57.5 µM. Put shortly:
as §1

The next experiment relates to Tov-21-G. Described as above. The following applies: Gynecologic cancer cell panel viability, ATPlite luminescence, 48 h; series mostly up to 57.5 µM. Summed up: as §1
For a further experiment, the system named is Tov112D. Described as above. Conditions: Gynecologic cancer cell panel viability, ATPlite luminescence, 48 h; series mostly up to 57.5 µM. Summed up: as §1
The next experiment concerns WaGa. The experiment is described as follows: qHTS assay to identify novel small-molecules to repurpose for Merkel cell carcinoma treatment (AID 1296009). Further: nearly all actives have a fitted effect of over 60% in size. Further: potency means the concentration at half of the fitted maximal effect. Conditions: MCC and control cell lines, CellTiter-Glo viability, 72 h; series mostly up to 46 µM. Put shortly:
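After compound transfer in DMSO, plates were kept 72 hr at 37 degree celsius. Luminescent ATP signal from CellTiter-Glo served as viability measure, normalized against DMSO and no-cell controls.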

The nature of experiment [1]: Drug repurposing screens with cells derived from glioblastoma tumor samples (AID 1345199). Further: on the % scale 0 is the no-effect control and ±100 the full control effect; nearly all actives have a fitted effect of over 40% in size. Conditions: GBM patient neurospheres viability, ATP luminescence, 48 h. Put shortly:
(§2)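 Four patient lines of CD133+ GBM neurospheres were screened at several concentrations; hits were retested in those lines plus three slower-growing GBM lines, using 48-hour treatment and ATP-based viability.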

The next experiment relates to astro. The experiment is described as above. Conditions: viability, ATP luminescence, 48 h; series mostly up to 45.9 µM. Put shortly: as §2
Experiment [2] has as its target Nuclear receptor subfamily 1 group I member 2 (Rattus norvegicus) (UniProt Q9R1A7). The experiment can be described thus: qHTS assay for small molecule activators of the rat pregnane X receptor (rPXR) signaling pathway (AID 651751; call rule not given here; further: 0% is about no effect). The following applies: rPXR reporter cells, luciferase (One-Glo), 24 h. On the technique in general: Quantitative high-throughput screening tests each substance at several concentrations.

A short description of experiment [3]: qHTS assay for small molecule activators of the human pregnane X receptor (PXR) signaling pathway (AID 720659; call rule not given here; further: 0% is about no effect).
[4] abbreviates: at 45.9 µM (top of the series), tumour line B.
The mark [5] stands for this setting: at 45.9 µM (top of the series), tumour line D.
Setting [6] is: at 46.1 µM (top of the series), tumour line C.
Where [7] appears, read: at 20 µM (top of the series), tumour line C.
Where [8] appears, read: at 21.2 µM (top of the series), tumour line B.
Where [9] appears, read: at 21.2 µM (top of the series), tumour line D.
The mark [10] stands for this setting: at 21.3 µM (top of the series), tumour line A.

A number with no mark means an inactive call. Records with an inconclusive call do not appear. Activity calls are given as the source filed them. Unless noted, the call rests on the fitted dose curve; in most records, active means well fitted curve in the direction sought with a large enough effect; inconclusive means small, poorly fitted or top-dose-only effect, or another doubt; inactive means no such curve, though single readings can be large; an effect the other way counts as inactive or inconclusive.

Nuclear receptor subfamily 1 group I member 2 (Rattus norvegicus), sequence (Q9R1A7 whole entry, looked up): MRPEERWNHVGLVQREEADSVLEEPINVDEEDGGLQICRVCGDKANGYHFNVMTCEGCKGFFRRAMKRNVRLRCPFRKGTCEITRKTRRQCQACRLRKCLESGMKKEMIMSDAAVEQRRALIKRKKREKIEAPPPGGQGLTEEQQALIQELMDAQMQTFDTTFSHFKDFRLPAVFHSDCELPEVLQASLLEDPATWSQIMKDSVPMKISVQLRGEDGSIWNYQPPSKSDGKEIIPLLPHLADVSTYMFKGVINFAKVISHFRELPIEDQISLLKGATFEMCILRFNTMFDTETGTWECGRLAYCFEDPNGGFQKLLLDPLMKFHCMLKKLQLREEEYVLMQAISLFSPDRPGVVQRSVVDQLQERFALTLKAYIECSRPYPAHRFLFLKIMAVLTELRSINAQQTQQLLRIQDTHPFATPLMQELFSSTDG

Turning to `CN(CCCOc1ccc(Cc2ccccc2)cc1)CCC(=O)O`, the Potency entry in the experiment with C33A, with CAOV3, in the experiment on CASKI, in the experiment with Es-2, in the experiment with HeLa and in the experiment on Hek293T was “inactive” throughout. The Potency result in the experiment on JEG-3, in the experiment with OV90, in the experiment on PA-1, with SKOV3, with Tov-21-G and in the experiment with Tov112D was “inactive” in each case.
In the case of `NCCO`, the Potency entry in the experiment with WaGa, in the experiment with C33A, in the experiment on CASKI, in the experiment with Es-2, in the experiment with HeLa and in the experiment on Hek293T was “inactive” in each case. Further, the Potency entry in the experiment on JEG-3, with OV90, with PA-1, in the experiment on Tov-21-G, in the experiment with Tov112D and in the experiment with astro was “inactive” in each case. In addition, the activity, negative = cell killing in experiment [1] (at 91.6 µM (top of the series), tumour line B) is -4.71%; in experiment [1] (at 91.6 µM (top of the series), tumour line D), -21.3%; in [1] (at 99.2 µM (top of the series), tumour line C), -29.9%. Further, the max response in experiment [2] was -4.55%. Besides, the molecule was classed as inactive in experiment [3].
`O=C1CN(/N=C/c2ccc([N+](=O)[O-])o2)C(=O)N1`: the Potency in the experiment on WaGa is 23.7 µM (active); in the experiment on SKOV3, 22.4 µM (active). For the same molecule, the Potency result in the experiment on C33A, in the experiment on CASKI, in the experiment with Es-2, in the experiment with HeLa, with PA-1 and with Tov-21-G was “inactive” each time. Besides, the Potency entry in the experiment with Tov112D and with astro was “inactive” throughout. Moreover, the activity, negative = cell killing in [1] (setting [4]) is -5.05%; in experiment [1] (setting [5]), -3.4%; in experiment [1] (at 46 µM (top of the series), tumour line A), -24.2%; in experiment [1] (setting [6]), -8.71%. Besides, the max response in experiment [2] is -1.4%. Besides, the outcome in [3] was inactive.
Consider `O=C(Nc1ccc(C(=O)O)c(O)c1)c1ccccc1`, for which the Potency entry in the experiment on WaGa, in the experiment on C33A, in the experiment with CASKI, in the experiment with Es-2, with HeLa and with Hek293T was “inactive” in each case. The Potency entry in the experiment with JEG-3, with OV90, with PA-1, in the experiment with SKOV3, in the experiment with Tov-21-G and in the experiment on Tov112D was “inactive” in each case. For the same molecule, the Potency entry with astro was “inactive”. For the same molecule, the activity, negative = cell killing is -14.9% in experiment [1] (setting [4]), -3.46% in experiment [1] (setting [5]) and -18.9% in experiment [1] (setting [6]).
On to `CC(C(=O)O)c1ccc(C(=O)c2cccs2)cc1` (configuration not stated), for which the Potency result in the experiment with C33A, in the experiment with CAOV3, in the experiment on CASKI, in the experiment with Es-2, in the experiment with HeLa and in the experiment with Hek293T was “inactive” each time. For the same molecule, the Potency entry in the experiment with JEG-3, in the experiment on OV90, with PA-1, in the experiment on SKOV3, in the experiment on Tov-21-G and with Tov112D was “inactive” each time. The activity, negative = cell killing in [1] (setting [7]) is 9.23%; in experiment [1] (setting [8]), -14.5%; in experiment [1] (setting [9]) it was -0.88%; in [1] (setting [10]) it was -13%.
Regarding `CC(C)(C)c1nnc(NS(=O)(=O)c2ccc(N)cc2)s1`, the Potency result in the experiment with WaGa, with C33A, in the experiment on CASKI, in the experiment on Es-2, with HeLa and in the experiment on Hek293T was “inactive” in each case. Besides, the Potency entry with JEG-3, in the experiment on OV90, in the experiment with PA-1, with SKOV3, in the experiment with Tov-21-G and with Tov112D was “inactive” each time.
For `Fc1ccc2[nH]c(CN3CCN(c4ccccn4)CC3)cc2c1`, the Potency entry in the experiment on C33A, with CAOV3, in the experiment on CASKI, in the experiment on Es-2, in the experiment on HeLa and in the experiment with Hek293T was “inactive” each time. Moreover, the Potency result in the experiment on JEG-3, with OV90, with PA-1, in the experiment with SKOV3, with Tov-21-G and with Tov112D was “inactive” throughout.
Regarding `O=C(O)Cc1ccc(-c2ccccc2)cc1`, the Potency result with WaGa, in the experiment with C33A, with CASKI, with Es-2, in the experiment with HeLa and in the experiment on Hek293T was “inactive” in each case. For the same molecule, the Potency entry with JEG-3, with OV90, in the experiment on PA-1, in the experiment with SKOV3, in the experiment with Tov-21-G and with Tov112D was “inactive” throughout. The activity, negative = cell killing is 2.3% in experiment [1] (setting [7]), -5.31% in [1] (setting [8]), -13.6% in experiment [1] (setting [9]) and -23.3% in experiment [1] (setting [10]).

Source of the values: PubChem BioAssay (NCATS).
